Where “and” joins values, the source holds several entries; their conditions need not be identical. Identical values can stand only once. Records with an inconclusive call do not appear. Where a call stands in place of a potency, no number is given. Calls of active or inactive are those of the source. Unless noted, the call rests on the fitted dose curve; in most records, active means well fitted curve in the direction sought with a large enough effect; inconclusive means small, poorly fitted or top-dose-only effect, or another doubt; inactive means no such curve, though single readings can be large; an effect the other way counts as inactive or inconclusive.
Tests used:
[1] = target: Mitogen-activated protein kinase 10 (Mus musculus) (UniProt Q61831); assay: JNK3 AlphaScreen Assay (AID 530; active means well fitted curve in either direction with a large enough effect, not every such curve was filed as active;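 further: kinase came from lysate of stimulated human HepG2 cells; signal reports phosphorylation of biotinylated GST-cJun 1-79 at Ser73 with 10 µM ATP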)
Procedure, shortened: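 Biotinylated GST-cJun(1-79) served as substrate for JNK3 in HepG2 lysates stimulated with IL-1beta and TNF-alpha. ATP was 10 uM final, pH 7.6. Ser73 phosphorylation was quantified by AlphaScreen (680 nm excitation).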

[2] = qHTS Assay for Lipid Storage Modulators (AID 1519; calls by dose curve); settings: Drosophila S3 cells, BODIPY lipid droplet/cell ratio, laser cytometry, cells loaded with oleic acid; for activity change, negative = inhibition: at 57.5 µM (top of the series)
Procedure, shortened: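 Cells seeded at 5,000 per well were treated with compounds over a concentration series and loaded with oleic acid (400 uM, as added). Lipid droplet fluorescence (488 nm excitation, 500-530 nm channel) was read by laser-scanning cytometry and normalized to 20 uM Triacsin C.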

[3] = target: Ubiquitin carboxyl-terminal hydrolase 1 (Homo sapiens) (UniProt O94782); assay: Inhibitors of USP1/UAF1: Pilot qHTS (AID 504865); further: nearly all actives have a fitted effect of over 35% in size; further: potency means the concentration at half of the fitted maximal effect;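 on activity change, negative = inhibition: rhodamine fluorescence freed from ubiquitin-rhodamine substrate followed over time; top concentration of the series differs between compounds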
Ubiquitin carboxyl-terminal hydrolase 1 (Homo sapiens), sequence (O94782 whole entry, looked up): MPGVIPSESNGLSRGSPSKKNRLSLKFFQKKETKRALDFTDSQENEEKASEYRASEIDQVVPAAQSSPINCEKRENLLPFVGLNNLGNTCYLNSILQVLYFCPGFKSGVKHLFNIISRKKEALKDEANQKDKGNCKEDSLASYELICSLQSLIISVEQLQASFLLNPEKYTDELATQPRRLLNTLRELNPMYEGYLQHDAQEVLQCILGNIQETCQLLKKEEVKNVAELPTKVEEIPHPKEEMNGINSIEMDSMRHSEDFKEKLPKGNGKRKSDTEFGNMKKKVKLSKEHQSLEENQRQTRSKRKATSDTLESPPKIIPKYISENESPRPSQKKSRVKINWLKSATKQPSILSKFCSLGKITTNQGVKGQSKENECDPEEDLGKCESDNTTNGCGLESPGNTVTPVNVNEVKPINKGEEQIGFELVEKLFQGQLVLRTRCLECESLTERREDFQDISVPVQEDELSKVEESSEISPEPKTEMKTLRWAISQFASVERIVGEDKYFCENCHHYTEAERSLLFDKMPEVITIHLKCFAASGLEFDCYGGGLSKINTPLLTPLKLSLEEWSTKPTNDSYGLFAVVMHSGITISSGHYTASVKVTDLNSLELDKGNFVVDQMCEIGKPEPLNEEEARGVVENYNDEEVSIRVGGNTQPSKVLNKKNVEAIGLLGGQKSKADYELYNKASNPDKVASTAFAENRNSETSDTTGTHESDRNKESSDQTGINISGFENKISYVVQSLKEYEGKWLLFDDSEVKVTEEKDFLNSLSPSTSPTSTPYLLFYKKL
Procedure, shortened: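 Kinetic fluorescence assay: 1nM USP1/UAF1, 15 min compound preincubation, then 150nM Ub-Rho; 480/540 nm.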

[4] = target: Voltage-gated inwardly rectifying potassium channel KCNH2 (Homo sapiens) (UniProt Q12809); assay: qHTS Assay for Small Molecule Inhibitors of the Human hERG Channel Activity (AID 588834);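 further: U2OS cells transduced with hERG by BacMam; top concentration of the series differs between compounds; lower thallium flux fluorescence means stronger hERG block; nearly all actives have a fitted effect of over 50% in size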
Voltage-gated inwardly rectifying potassium channel KCNH2 (Homo sapiens), sequence (Q12809 whole entry, looked up): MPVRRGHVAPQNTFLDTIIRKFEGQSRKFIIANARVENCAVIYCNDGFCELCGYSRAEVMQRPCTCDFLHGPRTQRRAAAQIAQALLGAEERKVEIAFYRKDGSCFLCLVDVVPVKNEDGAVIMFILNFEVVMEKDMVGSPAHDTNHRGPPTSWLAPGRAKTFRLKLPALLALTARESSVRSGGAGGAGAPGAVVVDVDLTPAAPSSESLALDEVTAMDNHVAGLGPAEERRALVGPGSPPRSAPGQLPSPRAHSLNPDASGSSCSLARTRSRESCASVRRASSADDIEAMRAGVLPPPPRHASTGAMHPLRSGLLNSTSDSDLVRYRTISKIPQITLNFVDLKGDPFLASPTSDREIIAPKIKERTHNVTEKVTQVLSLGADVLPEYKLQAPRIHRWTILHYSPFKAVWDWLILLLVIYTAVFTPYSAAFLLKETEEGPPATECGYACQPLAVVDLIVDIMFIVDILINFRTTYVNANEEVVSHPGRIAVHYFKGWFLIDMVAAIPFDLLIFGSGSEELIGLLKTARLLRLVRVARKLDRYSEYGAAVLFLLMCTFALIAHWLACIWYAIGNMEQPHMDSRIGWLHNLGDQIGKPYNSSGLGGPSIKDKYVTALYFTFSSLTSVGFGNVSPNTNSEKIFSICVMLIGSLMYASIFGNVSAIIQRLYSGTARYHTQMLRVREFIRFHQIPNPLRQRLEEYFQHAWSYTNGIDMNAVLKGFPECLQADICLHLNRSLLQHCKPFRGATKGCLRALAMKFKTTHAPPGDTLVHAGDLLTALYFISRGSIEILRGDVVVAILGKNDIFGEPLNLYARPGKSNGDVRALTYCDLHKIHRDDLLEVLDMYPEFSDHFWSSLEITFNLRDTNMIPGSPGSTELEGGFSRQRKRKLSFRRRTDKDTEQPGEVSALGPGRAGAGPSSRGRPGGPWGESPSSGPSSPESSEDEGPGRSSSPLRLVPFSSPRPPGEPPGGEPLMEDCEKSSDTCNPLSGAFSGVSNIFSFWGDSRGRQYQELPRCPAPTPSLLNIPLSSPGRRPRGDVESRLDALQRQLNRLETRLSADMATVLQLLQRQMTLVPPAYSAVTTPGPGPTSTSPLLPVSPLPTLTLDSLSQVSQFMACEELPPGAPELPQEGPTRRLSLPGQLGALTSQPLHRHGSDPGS
Procedure, shortened: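 Cells were infected with hERG-BacMam virus for 4 hrs at room temperature, grown overnight, then seeded at 2000/well. After dye loading and roughly 10 min compound treatment, thallium influx was triggered and fluorescence recorded.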

[5] = target: Furin (Homo sapiens) (UniProt P09958); assay: Furin counterscreen qHTS for Zika virus inhibitors (AID 1347149); further: nearly all actives have a fitted effect of over 70% in size; further: potency means the concentration at half of the fitted maximal effect;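 on activity change, negative = inhibition: purified recombinant full-length human furin enzyme at 5 nM; fluorescence gain from furin cutting a BOC-RVRR-AMC peptide substrate over 15 min; top concentration of the series differs between compounds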
Furin (Homo sapiens), sequence (P09958 whole entry, looked up): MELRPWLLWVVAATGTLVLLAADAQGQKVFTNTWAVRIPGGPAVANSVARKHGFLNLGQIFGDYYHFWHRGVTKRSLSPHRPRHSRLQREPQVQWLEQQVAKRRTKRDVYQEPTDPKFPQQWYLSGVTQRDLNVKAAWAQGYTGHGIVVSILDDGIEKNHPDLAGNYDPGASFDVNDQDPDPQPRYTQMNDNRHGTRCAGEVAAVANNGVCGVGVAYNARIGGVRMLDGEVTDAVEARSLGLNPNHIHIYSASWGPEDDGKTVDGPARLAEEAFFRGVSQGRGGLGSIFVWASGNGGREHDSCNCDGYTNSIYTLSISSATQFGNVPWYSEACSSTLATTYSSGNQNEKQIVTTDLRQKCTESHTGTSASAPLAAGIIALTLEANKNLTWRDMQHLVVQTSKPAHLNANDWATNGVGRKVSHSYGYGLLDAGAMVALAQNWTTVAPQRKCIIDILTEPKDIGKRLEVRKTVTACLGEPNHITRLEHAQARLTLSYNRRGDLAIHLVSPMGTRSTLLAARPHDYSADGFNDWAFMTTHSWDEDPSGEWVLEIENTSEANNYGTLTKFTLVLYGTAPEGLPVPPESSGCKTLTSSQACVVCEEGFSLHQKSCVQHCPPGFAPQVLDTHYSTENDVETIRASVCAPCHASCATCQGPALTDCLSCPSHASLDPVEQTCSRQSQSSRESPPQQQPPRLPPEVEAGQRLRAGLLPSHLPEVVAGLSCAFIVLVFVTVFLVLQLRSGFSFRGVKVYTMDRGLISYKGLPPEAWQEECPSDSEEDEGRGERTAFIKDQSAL
Procedure, shortened: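 Counterscreen measures cleavage of 2 microM BOC-RVRR-AMC, below its ~15 microM Km, by 5 nM full-length human furin at pH 7.0 after a 15-min compound preincubation. Inhibition derives from the 15-min fluorescence increase at 37C.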

[6] = Tertiary RLuc qRT-PCR qHTS assay for Zika virus inhibitors (AID 1347169); further: nearly all actives have a fitted effect of over 55% in size; further: potency means the concentration at half of the fitted maximal effect; on activity change, negative = inhibition: top concentration of the series differs between compounds
Procedure, shortened: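 Orthogonal cell-based infection assay using recombinant ZIKV-RLuc (Cambodian) in Vero cells; compound added prior to virus at MOI 1-2. Incubation lasts 48-72 hrs at 37 degrees C before live-cell Renilla substrate is added and luminescence measured.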

[7] = tested on: Zika virus NS2B-NS3 protease; assay: Primary screen GU AMC qHTS for Zika virus inhibitors (AID 1347154); further: nearly all actives have a fitted effect of over 70% in size; further: potency means the concentration at half of the fitted maximal effect
Procedure, shortened: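 Unlinked Zika NS2B hydrophilic domain/NS3 protease domain noncovalent complex (25 nM final) in 10 mM Tris-HCl pH 8.0, 0.01% Tween 20, with AMC peptide substrate. Fluorescence (ex 340, em 450 nm) change over 15 min, room temperature; percent inhibition fitted to 4-parameter Hill equation.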

[8] = Vero cells viability qHTS for Zika virus inhibitors (AID 1347167)
Procedure, shortened: (§1)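 To flag cytotoxic protease inhibitors, viability is measured by ATP-dependent luminescence (CellTiter Glo) after cells attached overnight receive compound for 24 to 48 hours in DMEM with 4% FBS.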

[9] = HepG2 cells viability qHTS for Zika virus inhibitors (AID 1347168)
Procedure, shortened: as §1

[10] = Confirmatory qHTS for small molecule stabilizers of the endoplasmic reticulum resident proteome: Secreted ER Calcium Modulated Protein (SERCaMP) assay (AID 1508628); further: nearly all actives have a fitted effect of over 40% in size
Procedure, shortened: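 GLuc-SERCaMP-expressing SH-SY5Y cells, pretreated 16 h with compound, are challenged with thapsigargin to empty ER calcium stores; after 4 h, coelenterazine is added directly to the medium and luminescence is imaged.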

[11] = target: Nucleoprotein (Lymphocytic choriomeningitis virus (strain Armstrong)) (UniProt P09992); assay: qHTS for Inhibitors of the Functional Ribonucleoprotein Complex (vRNP) of Lymphocytic Choriomeningitis Arenaviruses (LCMV): LCMV Primary Screen - GLuc reporter signal (AID 1347086; calls by dose curve; further: potency means the concentration at half of the fitted maximal effect; nearly all actives have a fitted effect of over 70% in size)
[12] = target: Cytochrome P450 1A2 (Homo sapiens) (UniProt P05177); assay: p450-cyp1a2 (AID 410; calls by dose curve; further: potency means the concentration at half of the fitted maximal effect)
Cytochrome P450 1A2 (Homo sapiens), sequence (P05177 whole entry, looked up): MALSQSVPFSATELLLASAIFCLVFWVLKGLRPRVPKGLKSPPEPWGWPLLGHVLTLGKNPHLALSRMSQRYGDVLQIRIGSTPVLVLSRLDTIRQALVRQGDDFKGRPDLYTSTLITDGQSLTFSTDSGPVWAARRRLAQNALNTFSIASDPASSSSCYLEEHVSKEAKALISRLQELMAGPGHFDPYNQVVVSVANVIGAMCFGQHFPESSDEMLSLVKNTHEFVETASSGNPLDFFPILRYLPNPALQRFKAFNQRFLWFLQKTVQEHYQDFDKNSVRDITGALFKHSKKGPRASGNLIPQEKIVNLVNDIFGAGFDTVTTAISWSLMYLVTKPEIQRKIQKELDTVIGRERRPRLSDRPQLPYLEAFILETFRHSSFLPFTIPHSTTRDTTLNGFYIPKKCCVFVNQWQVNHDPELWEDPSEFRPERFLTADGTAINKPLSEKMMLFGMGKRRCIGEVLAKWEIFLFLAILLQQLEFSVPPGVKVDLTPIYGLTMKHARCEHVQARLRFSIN
Procedure, shortened: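 20nM CYP1A2, 100uM Luciferin-ME (=Km), 100mM KPO4; cpd 10 min RT; +NADPH regen, 60 min RT; stop/detect 20 min; luminescence. Normalized to furafylline 57 uM = full inhibition.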

[13] = target: Glucocorticoid receptor (Homo sapiens) (UniProt P04150); assay: GR-GFP Redistribution (AID 450;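 active means compounds whose dose series gives a full or clear partial fitted curve of increased nuclear translocation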; further: potency means the concentration at half of the fitted maximal effect); settings: U2OS GR-GFP nuclear translocation, laser cytometry, 2 h
Glucocorticoid receptor (Homo sapiens), sequence (P04150 whole entry, looked up): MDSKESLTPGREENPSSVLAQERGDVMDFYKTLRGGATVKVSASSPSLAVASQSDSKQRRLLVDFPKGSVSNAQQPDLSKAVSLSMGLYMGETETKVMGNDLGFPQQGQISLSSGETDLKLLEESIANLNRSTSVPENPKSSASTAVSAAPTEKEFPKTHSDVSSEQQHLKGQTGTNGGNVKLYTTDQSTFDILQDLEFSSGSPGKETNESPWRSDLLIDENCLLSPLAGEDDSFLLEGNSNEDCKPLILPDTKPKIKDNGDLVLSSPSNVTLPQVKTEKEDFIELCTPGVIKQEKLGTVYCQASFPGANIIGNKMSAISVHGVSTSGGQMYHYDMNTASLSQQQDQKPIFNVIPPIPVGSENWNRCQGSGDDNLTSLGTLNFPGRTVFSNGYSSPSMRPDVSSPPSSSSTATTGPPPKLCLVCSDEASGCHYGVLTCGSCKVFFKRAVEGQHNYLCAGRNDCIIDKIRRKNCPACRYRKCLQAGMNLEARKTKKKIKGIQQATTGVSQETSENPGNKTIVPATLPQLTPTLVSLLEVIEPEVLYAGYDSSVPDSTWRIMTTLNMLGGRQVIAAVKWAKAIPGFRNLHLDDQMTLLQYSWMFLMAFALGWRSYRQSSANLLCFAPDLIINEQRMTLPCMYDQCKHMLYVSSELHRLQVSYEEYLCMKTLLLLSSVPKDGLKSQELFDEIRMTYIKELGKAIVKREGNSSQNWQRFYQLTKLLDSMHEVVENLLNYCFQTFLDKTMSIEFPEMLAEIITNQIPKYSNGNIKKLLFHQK

[14] = target: 3',5'-cyclic-AMP phosphodiesterase 4B (Homo sapiens) (UniProt Q07343); assay: qHTS Assay for Inhibitors of PDE-IV (AID 607; active means well fitted activation curve with a large enough effect in the main read-out, with a control signal flat, not every such curve was filed as active)
3',5'-cyclic-AMP phosphodiesterase 4B (Homo sapiens), sequence (Q07343 whole entry, looked up): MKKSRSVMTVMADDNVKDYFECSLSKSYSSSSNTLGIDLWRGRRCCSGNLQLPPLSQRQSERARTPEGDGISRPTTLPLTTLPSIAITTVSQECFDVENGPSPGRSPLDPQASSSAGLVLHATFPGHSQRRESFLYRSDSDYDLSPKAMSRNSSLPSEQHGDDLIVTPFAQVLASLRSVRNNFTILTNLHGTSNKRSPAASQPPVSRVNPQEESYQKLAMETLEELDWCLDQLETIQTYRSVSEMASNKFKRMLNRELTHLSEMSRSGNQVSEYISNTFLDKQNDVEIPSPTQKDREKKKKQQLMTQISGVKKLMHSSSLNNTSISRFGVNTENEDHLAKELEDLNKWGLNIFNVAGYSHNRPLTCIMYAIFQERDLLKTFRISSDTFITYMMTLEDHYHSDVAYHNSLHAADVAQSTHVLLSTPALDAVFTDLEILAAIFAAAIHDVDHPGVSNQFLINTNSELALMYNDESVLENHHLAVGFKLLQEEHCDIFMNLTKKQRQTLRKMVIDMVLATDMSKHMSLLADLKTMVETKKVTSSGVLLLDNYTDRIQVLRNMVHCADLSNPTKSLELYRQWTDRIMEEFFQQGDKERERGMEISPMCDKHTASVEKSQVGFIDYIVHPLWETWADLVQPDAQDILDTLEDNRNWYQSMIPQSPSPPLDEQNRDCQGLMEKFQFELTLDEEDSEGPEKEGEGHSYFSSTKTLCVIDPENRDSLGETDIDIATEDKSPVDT
Procedure, shortened: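 Cell-based read-out of cAMP via a modified cyclic nucleotide-gated channel and membrane potential dye (535/590 nm) in HEK293 cells expressing PDE4 endogenously. Compounds tested up to 22.9 uM final; 100 uM RO 20-1724 reference.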

[15] = target: DNA dC->dU-editing enzyme APOBEC-3G (Homo sapiens) (UniProt Q9HC16); assay: qHTS for inhibitors of Vif-A3G interactions: Validation (AID 588379)
Procedure, shortened: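 Yellow fluorescence (Ex 488, Em 500-530) of Vif-coexpressing HeLa A3G-eYFP cells, scanned by Acumen cytometer, reports blocked A3G degradation. Cells plated at 700/well overnight at 37 deg C before compound addition, then a further overnight compound incubation at 37 deg C.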

[16] = Primary qHTS for small molecule stabilizers of the endoplasmic reticulum resident proteome: Secreted ER Calcium Modulated Protein (SERCaMP) assay (AID 1508630)
Procedure, shortened: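 The SH-SY5Y reporter protocol was run at 3 concentrations up to 38.3 uM (primary) or 11 concentrations (follow-up): 16 h compound, 100 nM thapsigargin for 4 h, then extracellular luciferase luminescence.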

[17] = measured here: cell count channel max response
[18] = measured here: lipid channel max response

Compound: Oc1c(Cl)c(Cl)c(Cl)c(Cl)c1Cl
- outcome [1]: inactive
- activity change, negative = inhibition [2]: -4.15% (inactive)
- max response [2, 17]: -3.69%
- max response [2, 18]: -7.5%
- Potency [3]: 79.4 µM (active)
- Potency [4]: inactive
- Potency [5]: inactive

Compound: O=c1c(O)c(-c2ccc(O)c(O)c2)oc2c(O)c(O)cc(O)c12
- activity change, negative = inhibition [2]: 10.8% (inactive)
- max response [2, 17]: -1.92%
- max response [2, 18]: 12.9%
- Potency [5]: inactive
- activity change, negative = inhibition [6]: 35.9% [at 5.25 µM] (inactive)

Compound: CCCCC/C=C\C=C\[C@H](CCCCCCCC(=O)O)OO
- activity change, negative = inhibition [7]: -1.43% [at 0.59 µM] (inactive)

Compound: COc1ccc2c(c1O)-c1cc(O)cc3c1[C@@H](C2)N(C)CC3
- Potency [7]: 29.9 µM (active)

Compound: Cc1ccc2c(c1)Cc1c(C(=O)NN3CCCCC3)nn(-c3ccc(Cl)cc3Cl)c1-2
- Potency [7]: inactive

Compound: Oc1ccc2c3c1O[C@H]1c4oc5ccccc5c4C[C@@]4(O)C(C2)N(CC2CC2)CC[C@]314
- Potency [7]: inactive

Compound: CCCCC/C=C\C/C=C\CCCCCCCC(=O)NCCO
- activity change, negative = inhibition [7]: 7.86% [at 6.83 µM] (inactive)

Compound: C[C@H](NC(=O)[C@@H](N)Cc1ccc(O)cc1)C(=O)NCC(=O)N(C)[C@@H](Cc1ccccc1)C(=O)N[C@H](CO)CCS(C)=O (some centres undefined)
- activity change, negative = inhibition [7]: 4.8% [at 6.83 µM] (inactive)

Compound: CCCCC[C@@H](/C=C/C=C\C/C=C\C/C=C\CCCC(=O)O)OO
- activity change, negative = inhibition [7]: 15.4% [at 0.59 µM] (inactive)

Compound: C[C@H]1O[C@@H](O[C@H]2[C@@H](O)C[C@@H](O[C@H]3[C@@H](O)C[C@H](O[C@H]4CC[C@@]5(C)[C@H](CC[C@@H]6[C@@H]5CC[C@]5(C)[C@@H](C7=CC(=O)OC7)CC[C@]65O)C4)O[C@@H]3C)O[C@@H]2C)C[C@H](O)[C@@H]1O
- Potency [5]: inactive
- Potency [8]: inactive
- Potency [6]: 0.0537 µM (active)

Compound: O=C(O)/C=C/CO
- Potency [7]: inactive

Compound: OC[C@H]1O[C@@H](n2cnc3cc(Cl)c(Cl)cc32)[C@H](O)[C@H]1O
- Potency [7]: inactive

Compound: C=CCN1CCC2(C)c3cc(O)ccc3CC1C2C (centres undefined)
- Potency [4]: inactive
- Potency [7]: inactive
- Potency [8]: inactive
- Potency [9]: inactive
- Potency [6]: inactive
- Potency [10]: inactive

Compound: CC(C)C[C@H](NC(=O)[C@H](Cc1ccccc1)NC(=O)CNC(=O)[C@@H](NC(=O)[C@@H](N)Cc1ccc(O)cc1)[C@H](C)O)C(=O)N[C@H](C(=O)O)[C@H](C)O
- activity change, negative = inhibition [7]: 4.9% [at 6.83 µM] (inactive)

Compound: Cc1ccc2c(=O)c3cccc(CC(=O)O)c3oc2c1C
- Potency [11]: 38.5 µM (active)

Compound: Clc1cncc(N2CCNCC2)n1
- Potency [12]: 2 µM (active)
- Potency [13]: > 46 µM (inactive)
- outcome [1]: inactive
- Potency [14]: inactive
- Potency [3]: inactive
- Potency [15]: inactive
- Potency [5]: 24.1 µM (active) and 10.8 µM (active)
- Potency [7]: 15 µM (active)
- Potency [8]: inactive
- Potency [9]: inactive
- Potency [6]: inactive

Compound: COC(=O)c1cc2c(cn1)[nH]c1ccccc12
- Potency [12]: 0.631 µM (active)
- Potency [13]: > 46 µM (inactive)
- outcome [1]: inactive
- Potency [14]: inactive
- Potency [4]: inactive
- Potency [5]: 24.1 µM (active)
- Potency [7]: 23.8 µM (active)
- Potency [8]: inactive
- Potency [9]: inactive
- Potency [6]: inactive
- Potency [16]: inactive
